According to PubChem BioAssay (Tox21):
Results filed as inconclusive are left out. Values without a mark were called inactive. Activity calls are given as the source filed them. Calls follow the shape of the dose curve; as a rule, active = well fitted cell-killing curve with a large enough effect in the repeat runs; inconclusive = weak or mixed curves, or effect the other way; inactive = flat fitted curve, though single readings scatter.

Assay: qHTS RealTime-Glo MT Cell Viability Assay in HEK293 cells - 24 hour (AID 1224886); also: nearly all actives have a fitted effect of over 50% in size; as to activity change, negative = cytotoxicity: top concentration of the series differs between compounds
Settings: RealTime-Glo luminescence; series mostly up to 76.8 µM; activity change, negative = cytotoxicity: at the top concentration
Text: National Center for Advancing Translational Sciences [NCATS]
NIH Chemical Genomics Center [NCGC]
U.S. Environmental Protection Agency [EPA]
National Institutes of Environmental Health Sciences [NIEHS]
National Toxicology Program [NTP]
U.S. Food and Drug Administration [FDA]
Measure of cell viability is critical in the cell-base assay. Analysis of cell viability is necessary for the characterization of cell responses to cytotoxic drugs and environmental stress. A RealTime-Glo MT Cell Viability Assay to monitor cell viability in real time of continues cell culture during 40 hours of compound treatment was used to screen Tox21 10K library compounds in Hek293 cells. The RealTime-Glo MT Cell Viability Assay is a nonlytic, homogeneous, bioluminescent method to measure cell viability in real time using a simple, plate-based method. The assay involves adding NanoLuc luciferase and a cell-permeant prosubstrate to cells in culture. Viable cells reduce the proprietary prosubstrate to generate a substrate for NanoLuc luciferase. This substrate diffuses from cells into the surrounding culture medium, where it is rapidly used by the NanoLuc Enzyme to produce a luminescent signal. The signal correlates with the number of viable cells, making the assay well suited for cytotoxicity studies.
Tox21 Assay Protocol Summary:
The mixture of Hek293 cell suspension and reagents were dispensed at 600cells/6 ul/well in 1536-well tissue culture treated black solid bottom plates using a Multidrop dispenser. After the assay plates were incubated at a 37 C/5% CO2 incubator for 5 hours, 23 nL of compounds dissolved in DMSO, positive and negative controls was transferred to the assay plate by a pintool work station. The plates were incubated at 37 C for 40 hours. The luminescence intensity were measured at 0h, 8h, 16h, 24h, 32h and 40h time points using ViewLux plate reader during compound treatment.
% is scaled to controls: 0 for no effect and ±100 for the full control effect; potency is read from the fitted curve at half-maximal effect.

SMILES | activity change, negative = cytotoxicity | Potency
CC(C)(C(=O)c1cccnc1)c1cccnc1 | 1.69% [at 35.3 µM] | 
Cc1ccc(S(=O)(=O)NC(=O)NC2CCCCC2)cc1 | 8.06% [at 35.3 µM] | 
CC(C)c1ccc(C#N)cc1 |  | 17.4 µM (active)
COc1ccc(C)cc1 | 8.8% | 
COC(=O)c1sccc1S(N)(=O)=O | -0.0966% | 
CSSc1ccoc1C | 1.76% | 
CCOc1ncc(F)c(=O)[nH]1 | -2.03% [at 35.3 µM] | 
C[C@@H]1[C@H](O)[C@@H](C)/C=C/C=C\C=C\C=C\C=C\C=C\C=C\[C@H](O[C@@H]2O[C@H](C)[C@@H](O)[C@H](N)[C@@H]2O)C[C@@H]2O[C@](O)(C[C@@H](O)C[C@@H](O)[C@H](O)CC[C@@H](O)C[C@@H](O)CC(=O)O[C@H]1C)C[C@H](O)[C@H]2C(=O)O (stereo in doubt) | 2.12% | 
COC1CCC=CO1 (stereo not given) | 8.35% | 
CC1CCc2nccnc21 (stereo not given) | 1.27% | 
CCCCOC(=O)CCCCC(=O)OCCCC | 0.732% | 
Cc1ccccc1S(N)(=O)=O | 11.5% | 
O=C(O)CCC(=O)c1ccc(-c2ccccc2)cc1 | 0.613% [at 35.3 µM] | 
Cc1c(C2(c3cc(Br)c(O)c(Br)c3C)OS(=O)(=O)c3ccccc32)cc(Br)c(O)c1Br | -13.7% | 
CC[C@H]1OC(=O)[C@H](C)[C@@H](O[C@H]2C[C@@](C)(OC)[C@@H](O)[C@H](C)O2)[C@H](C)[C@@H](O[C@@H]2O[C@H](C)C[C@H](N(C)C)[C@H]2O)[C@](C)(O)C[C@@H](C)/C(=N\OCOCCOC)[C@H](C)[C@@H](O)[C@]1(C)O | -15.2% [at 35.3 µM] | 
CCC(=O)OCc1ccc(OC)cc1 | -1.15% | 
N[C@@H](Cc1cc(I)c(O)c(I)c1)C(=O)O | 8.51% [at 35.3 µM] | 
C1=CCC2CC=CC2C1 (stereo not given) | 26.4% | 
COc1ccc(C(=O)NCc2ccc(OCCN(C)C)cc2)cc1OC | -0.333% [at 35.3 µM] | 
OCC(CO)n1cnc(-c2ccc(F)cc2)c1-c1ccnc(Oc2ccccc2)n1 | -25.6% | 

SMILES | activity change, negative = cytotoxicity | Potency
COC(C)(C)OC | 16.5% | 
CC(=O)NCCO | 11.8% | 
CC1CCCC(=O)C1=O (stereo not given) | 5.98% | 
CC(C)c1ccc(C(=O)N=C(N)N)cc1S(C)(=O)=O | 7.48% [at 35.3 µM] | 
Cc1ccc(Nc2c(F)cccc2Cl)c(CC(=O)O)c1 | 2.03% [at 35.3 µM] | 
O=C(Nc1ccc(C(=O)O)c(O)c1)c1ccccc1 | 7.72% [at 35.3 µM] | 
O=C(/C=C/c1ccc([N+](=O)[O-])cc1)c1ccccc1 |  | 31 µM (active)
CCN(Cc1cccc(S(=O)(=O)O)c1)c1ccc(C(=C2C=CC(=[N+](CC)Cc3cccc(S(=O)(=O)O)c3)C=C2)c2ccccc2S(=O)(=O)[O-])cc1 | -0.578% [at 35.3 µM] | 
O=c1[nH][nH]c(=O)c2cc([N+](=O)[O-])ccc12 | -12.2% | 
CCCCCCCCCCCC(=O)OCC(O)CO (stereo not given) | 2.16% | 
CC(=O)N[C@@H](Cc1ccc(O)cc1)C(=O)O | 4.95% [at 35.3 µM] | 
CCCC(=O)OC(=O)CCC | 27.6% | 
COC(CC(C)CCCC(C)(C)O)OC (stereo not given) | 3.67% | 
O=C(c1ccccc1)C1CCC1 | 9.94% | 
CC(C)(O)CCc1ccccc1 | -13.2% | 
CCCCCCCCCCCCCOS(=O)(=O)O | -6.87% | 
Cc1cc(CCC(=O)OCCOCCOCCOC(=O)CCc2cc(C)c(O)c(C(C)(C)C)c2)cc(C(C)(C)C)c1O | 1.11% | 
BrC(Br)C(Br)Br | -12.1% | 
CC(=O)NNC(C)=O | -1.31% | 
COC(OC)OC | 11.9% | 
